Shown are actives, neighbours in structure and some others; about 17% of the full set was active somewhere.
TDP1 cell CPT: qHTS for Inhibitors of human tyrosyl-DNA phosphodiesterase 1 (TDP1): qHTS in cells in presence of CPT; chicken DT40 Tdp1-/-;hTDP1 cells + 20 nM CPT, ATP luminescence, 48 h; Potency, µM (top dose mostly 46.2 µM), inactives show at the top dose activity change, negative = growth inhibition, most hits filed as inhibitors; hit rate 12% among 420,000; AID 686979, 2013; further: on the % scale 0 is the no-effect control and ±100 the full control effect; nearly all actives have a fitted effect of over 55% in size
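Cell growth measured by CellTiter-Glo luminescence after a minimum 48 h, 37 C compound exposure with 20 nM CPT in Tdp1-knockout DT40 cells stably expressing hTDP1, seeded 400/well; qHTS titration format.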
TDP1 block: qHTS Assay for Inhibitors of Tyrosyl-DNA Phosphodiesterase (TDP1); Tyrosyl-DNA phosphodiesterase 1 (Homo sapiens), Q9NUW8; recombinant TDP1, AlphaScreen DNA substrate cleavage; Potency, µM (titrated, usually from 130 µM), for the others: at the top dose activity change, negative = inhibition, hits mostly inhibitors; hit rate 0.28% among 350,000; AID 485290, 2010; further: on the % scale 0 is the no-effect control and ±100 the full control effect; nearly all actives have a fitted effect of over 40% in size
Target sequence (Q9NUW8 whole entry, looked up): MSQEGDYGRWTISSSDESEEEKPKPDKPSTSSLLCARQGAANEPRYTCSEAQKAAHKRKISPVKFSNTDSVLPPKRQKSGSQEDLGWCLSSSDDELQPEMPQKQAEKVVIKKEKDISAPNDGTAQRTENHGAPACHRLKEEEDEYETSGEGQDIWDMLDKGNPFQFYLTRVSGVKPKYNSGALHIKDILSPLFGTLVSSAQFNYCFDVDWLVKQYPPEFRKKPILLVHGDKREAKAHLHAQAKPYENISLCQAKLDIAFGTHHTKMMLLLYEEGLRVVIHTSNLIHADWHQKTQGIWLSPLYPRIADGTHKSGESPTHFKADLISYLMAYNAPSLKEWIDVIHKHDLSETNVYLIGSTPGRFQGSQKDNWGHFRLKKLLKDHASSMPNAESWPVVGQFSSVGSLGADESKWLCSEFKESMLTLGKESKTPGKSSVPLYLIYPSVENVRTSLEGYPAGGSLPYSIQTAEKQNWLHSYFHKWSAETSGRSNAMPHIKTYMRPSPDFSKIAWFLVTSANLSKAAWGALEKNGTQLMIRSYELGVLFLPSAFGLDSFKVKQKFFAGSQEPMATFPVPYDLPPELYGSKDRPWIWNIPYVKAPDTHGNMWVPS
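AlphaScreen read-out: signal falls as enzyme removes the 3' tyrosine-FITC from a 5'-biotinylated DNA oligo (15 nM, 5 min, RT). Enzyme was E. coli-made recombinant Tdp1 at 1 nM, exposed to compound for 15 min beforehand; beads 10 ug/ml, 10 min.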
DT40 TDP1 no CPT: qHTS for Inhibitors of human tyrosyl-DNA phosphodiesterase 1 (TDP1): qHTS in cells in absence of CPT; hit rate 15% among 420,000; DT40 Tdp1-/- hTDP1 cells, no CPT, ATP luminescence, 48 h; AID 686978, 2013; Potency, µM (titrated, usually from 46.2 µM), inactives show at the highest dose activity change, negative = growth inhibition, most hits filed as inhibitors; further: on the % scale 0 is the no-effect control and ±100 the full control effect; nearly all actives have a fitted effect of over 55% in size
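Chicken DT40 Tdp1-/- cells complemented with human TDP1, screened without camptothecin (DMSO vehicle only), 400 cells/well. Compounds pin-transferred, cells incubated at 37 °C for at least 48 hr. Growth read as ATP-dependent luminescence (CellTiter-Glo, 30 min at RT).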
ClpP mod: qHTS Assay for Activators of ClpP; hit rate 1.9% among 340,000; Potency, µM (doses to about 57.5 µM), inactives show top-dose activity change, negative = active; purified B. subtilis ClpP, FRET peptide cleavage, 20 min; AID 651965, 2013; active means well fitted falling curve with a large enough effect; inconclusive means small, poorly fitted or top-dose-only effect; inactive means no such curve, though single readings can be large or run the other way; further: the source files actives as falling curves though it sought activators and does not explain the sign; nearly all actives have a fitted effect of over 65% in size
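Purified B. subtilis ClpP, 10 microg/mL final in Tris/HCl pH8 with KCl, BSA, glycerol and Tween-20, cleaved an Abz/nitrotyrosine-quenched decapeptide. Fluorescence (ex 320, em 430) was read at 0 and 20 min at room temperature. Delta was normalized to 5.8 microM ADEP and DMSO/no-enzyme controls.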
* hit, by the source's call; ? = inconclusive; nt = not tested or not shown; [ ] = dose if it differs, or a comment. Unless noted, the call rests on the fitted dose curve; in most records, active means well fitted curve in the direction sought with a large enough effect; inconclusive means small, poorly fitted or top-dose-only effect, or another doubt; inactive means no such curve, though single readings can be large; an effect the other way counts as inactive or inconclusive. Potency means the concentration at half of the fitted maximal effect.

SMILES | TDP1 cell CPT | TDP1 block | DT40 TDP1 no CPT | ClpP mod
COCCn1c(C)cc(O)c(C(c2ccccc2Cl)N2CCCCC2)c1=O (stereo unspecified) | -0.4% | 0.0% | 1.8% | 1.0%
Cc1ccc(C)c(N2C(=O)C3C4C=CC(CC4)C3C2=O)c1 (stereo unspecified) | 9.6% | nt | 7.0% | -2.9%
CCOc1cc(C2Nc3ccccc3C(=O)N2Cc2ccco2)ccc1OCc1ccccc1Cl (stereo unspecified) | 10µM* | 0.4% | 3.55µM* | 4.2%
CCCNC(=O)c1c(NC(=O)c2ccccc2F)sc2c1CCCCC2 | 3.0% | nt | -3.9% | -0.9%
COc1ccccc1NC(=O)CSc1nc2sc(C)c(C)c2c(=O)n1C | 20.6µM* | 2.0% | 13µM* | nt
Cc1ccc(-n2c(=O)[nH]c3c(C(N)=O)nc(-c4ccc(C)o4)nc32)cc1 | 9.2µM* | -6.1% | 13µM* | -4.8%
O=C(CSCc1ccccc1)Nc1ccc2c(c1)OCO2 | -22.8% | 4.9% | -14.7% | -4.2%
COc1ccc(Cl)cc1NC(=O)N1CCN(Cc2cc(=O)n3nc(-c4ccccc4)sc3n2)CC1 | -14.2% | 8.1% | -22.8% | -9.1%
Cc1cccc(OC(=O)c2ccc3nccnc3c2)c1 | 0.9% | -7.0% | -0.5% | 1.3%
Cc1ccc(SC2=C(Sc3ccc(C)cc3)C(=O)c3ccccc3C2=O)cc1 | 0.92µM* | 12.3% | 1.03µM* | nt
CCOC(=O)C1=C(CN2CCN(c3ccccc3F)CC2)NC(=O)NC1c1ccc(Cl)cc1 (stereo unspecified) | 25.9µM* | -7.0% | 16.4µM* | -0.1%
Cc1c(C(=O)N(C)C)sc2c1c(=O)n(-c1ccccc1C(F)(F)F)c(=O)n2Cc1cccc(F)c1 | -20.3% | 3.4% | -22.6% | -1.7%
COc1ccccc1N(C)S(=O)(=O)c1ccc(C(=O)Nc2cc(OC)c(OC)c(OC)c2)cc1 | 16.4µM* | nt | 11.6µM* | -0.2%
COC(=O)c1c(C)n(-c2ccc(C)cc2)c2ccc(O)cc12 | 35.5µM* | -1.5% | 17.8µM* | ?
COc1ccccc1C(=O)Nc1c(C(=O)c2ccccc2)oc2ccccc12 | 18.4µM* | -3.2% | ? | -1.4%
COc1cccc(C(=O)COc2cccc(NC(=O)c3cccc([N+](=O)[O-])c3)c2)c1 | ? | 2.0% | 16.4µM* | 1.0%
COc1ccc(NC(=O)C2CCN(S(=O)(=O)c3ccc4[nH]c(=O)ccc4c3)CC2)cc1Cl | -6.5% | 3.3% | 2.5% | -6.2%
Cn1c(Oc2ccc3c(c2)OCO3)nc2c1c(=O)n(Cc1ccccc1)c(=O)n2C | ? | -12.1% | ? | -2.0%
O=C(O)CNC(=O)CC1S/C(=N/N=C2\CSC(=O)N2)NC1=O (stereo unspecified) | -9.2% | -1.2% | -0.2% | -1.9%
O=C(CNS(=O)(=O)c1c(Cl)cccc1Cl)OCC(=O)c1ccc[nH]1 | 6.4% | -2.9% | 3.1% | -2.3%
CC(c1ccco1)N(C(=O)C12CC3CC(CC(C)(C3)C1)C2)c1ccccn1 (stereo unspecified) | 16.4µM* | 9.6% | 20.6µM* | -0.5%
COc1ccc(N(CC(=O)NCCSc2ccccn2)S(C)(=O)=O)cc1 | 5.7% | 1.1% | 1.1% | 0.5%
O=C(/C=C/c1ccco1)NC(=S)Nc1ccc(N2CCOCC2)c(Cl)c1 | 5.17µM* | 3.0% | 4.61µM* | -1.5%
CSc1ccccc1C(=O)NCC(c1ccco1)N1CCCCC1 (stereo unspecified) | -2.7% | 4.8% | -18.7% | nt
CC(=O)Nc1ccc(/C=C/c2nc3ccccc3s2)cc1 | ? | nt | 11.2µM* | 2.2%
C/C(Cl)=C/CSc1nc2c(c(=O)[nH]c(=O)n2C)n1C(C)C | ? | 1.9% | 16.4µM* | 1.2%
CC(=O)c1c(C)n(-c2cccc(Cl)c2)c2ccc(OC(=O)c3ccccc3)cc12 | ? | -2.2%[12.3 µM] | 29.1µM* | 2.9%
CNC(=O)c1ccc(Nc2nc(-c3ccccc3)nc3ccccc23)cc1 | 16.4µM* | 8.3% | 13µM* | nt
O=C(c1cccc(Cl)c1)n1nc(-c2ccco2)nc1NCc1cccs1 | -13.2% | 4.9% | -23.4% | -4.2%
COc1ccc(NC(=O)C(c2ccc(C)cc2)N(C)C(=O)c2cnccn2)cc1 (stereo unspecified) | -6.0% | 5.4% | -9.5% | 0.6%
